Source: PubChem BioAssay (National Center for Advancing Translational Sciences (NCATS))
CHX counter – affects cycloheximide protein synthesis inhibition readout, counter-screen; cell reporter, cycloheximide protein synthesis inhibition counterscreen; max response, %; 300,000 tested, 12% active; AID 2314; in the data active = max response mostly above about 13%, no sharp cut-off; inactive = mostly below about 14%; note: read at 38.3 µM for the half of the compounds with a filed dose
FMDV antiviral – blocks foot and mouth disease virus; FMDV antiviral cell-based qHTS; Potency, µM (series often up to 57.9 µM), hits mostly inhibitors; 410,000 tested, 1.2% active; calls by dose curve; tested in HEK293T cells; note: read-out not given here; nearly all actives have a fitted effect of over 45% in size
Shiga inhibitor – blocks Shiga toxin action in Vero cells; Vero cells, Shiga toxin protein synthesis inhibition reporter; inhibition, % at 38.7 µM; 290,000 tested, 9.2% active; AID 2315; in the data active = inhibition mostly above about 28%, no sharp cut-off; inactive = mostly below about 43%
Sm TGR block – S. mansoni TGR enzyme inhibition | 360,000 tested, 3% active | AID 485364 | Q962Y6 | Potency, µM (top dose mostly 114 µM), usual class: inhibitors | purified TGR, DTNB reduction, TNB absorbance 405 nm; active = well fitted inhibition curve with a large enough effect; inconclusive = small, poorly fitted or top-dose-only effect; inactive = no such curve, though single readings can be large or run the other way; note: nearly all actives have a fitted effect of over 60% in size
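First, TGR (20 nM dispensed) and NADPH were mixed with compound. Second, a 15 min room-temperature incubation followed. Third, further NADPH and then DTNB were added to start the reaction. Finally, TNB absorbance was monitored kinetically.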
Hits are given with their value; – = inactive; ? = inconclusive; · = not tested or not shown; + = active, no number. The list is not random: actives were taken first. Their share in the collection is about 12%.

SMILES	CHX counter	FMDV antiviral	Shiga inhibitor	Sm TGR block
Cc1nc2cc(NC(=O)Nc3cccc([N+](=O)[O-])c3)ccc2n1C	45.7	–	·	–
O=C(CSc1nnnn1C1CC2CCC1C2)Nc1ccnc2ccccc12 (centres undefined)	–	39.8µM	–	–
O=C(Nc1ccc2c(c1)OCO2)N1CCN(c2ccc(F)cc2)CC1	19	–	–	·
CCN(CC)c1nc(NN)nc(Nc2ccc(C)c(Cl)c2)n1	·	–	·	·
Cc1ccc(C2=NN3C(C(=O)c4ccccc4)Oc4ccccc4C3C2)cc1 (centres undefined)	33.9	–	85.8	–
Nc1nc2ccc(Oc3ccccc3)cc2s1	30	–	70	–
COc1ccc(/C=C/C(=O)Nc2ccc(OC)nc2)cc1	–	–	–	–
Cc1ccc(NC(=O)CSc2ncnc3ccccc23)cc1S(=O)(=O)N1CCOCC1	–	?	–	–
O=C(Cc1ccc(-c2ccccc2)cc1)NCc1cccnc1	–	–	–	–
CCOC(=O)c1ccccc1NC(=O)Cn1c(=O)n(-c2ccc(CC)cc2)c(=O)c2c(C)c(C(=O)N(C)C)sc21	·	–	·	–
COC(=O)c1ccc(NC(=O)CC2C(=O)N(c3ccc(C)cc3)C(=O)N2Cc2ccc(OC)cc2)cc1 (centres undefined)	·	–	·	–
Cc1cc(OCc2cc(C(=O)NC3CCC3)no2)cc(C)c1Cl	–	–	–	–
CSc1nnc(CCNC(=O)c2ccc(-c3cccc(F)c3)cc2)n1-c1ccc(F)cc1	·	–	·	·
Cc1ccc(C(=O)NC=C(Cl)Cl)cc1	26	–	84	–
COc1ccc(-c2csc(NC(=O)c3ccc(OCC(=O)N4CCOCC4)c(OC)c3)n2)cc1OC	–	14µM	–	–
CCc1ccc(/C=N/NC(=O)Cc2cccn2C)cc1	29	–	51	?
Cn1cc(Cl)c(/C(N)=N/OC(=O)c2ccccc2C(F)(F)F)n1	50	–	91	–
CCOC(=O)c1cccc(NC(=O)c2ccc(N(C)C)cc2)c1	68	?	108	–
O=C(/N=C1\NC(=O)C(F)(C(F)(F)F)S1)NC1CCCCC1 (centres undefined)	–	–	–	13µM
Cc1ccc(-c2csc(NC(=O)C3=COCCO3)n2)cc1	42.0	–	51.4	–
COc1ccc(C(=O)Nc2nccs2)cc1[N+](=O)[O-]	27.3	–	–	–
N#CC(C(=O)c1ccco1)c1ccccn1 (centres undefined)	17	·	–	–
Cc1ccc(O)c(NC(=O)c2cc(-c3ccc4c(c3)OCO4)on2)c1	·	–	·	–
COc1ccc(-c2nc(S(=O)(=O)c3ccc(C)cc3)c(N3CCCC3)o2)cc1	–	–	–	2µM
COc1nc(Nc2ccc(O)cc2)nc(OC(C(F)(F)F)C(F)(F)F)n1	–	?	–	–
SMILES	CHX counter	FMDV antiviral	Shiga inhibitor	Sm TGR block
CCN(Cc1ccccc1)C(=O)Cn1c(=O)n(-c2cccc(C)c2)c(=O)c2c1c1cc(OC)ccc1n2C	·	?	·	–
O=C(COC(=O)/C=C/c1ccc(Br)o1)NC1CCCCC1	·	–	·	13µM
COCC(=O)N1CCCc2ccccc21	–	–	–	–
O=C(c1ccoc1)N1CCCC(Nc2ccc(F)c(F)c2)C1 (centres undefined)	–	–	–	–
Cc1ccccc1OCc1nc2ccccc2n1Cc1ccccc1Cl	·	–	·	–
Nc1ccccc1N=c1ssnc1Cl	–	–	55	–
COc1cc(/C=C/C(=O)CC(=O)/C=C/c2ccc(O)c(OC)c2)ccc1O	–	?	–	?
Cc1cc(C)cc(NC(=O)Nc2ccc(Cl)cn2)c1	–	–	–	–
Cc1ccc(-n2c(SCC(=O)Nc3cccc(Cl)c3)nc3n[nH]c(C)c3c2=N)cc1	·	–	·	–
O=C(NCCN1CCOCC1)c1cc2ccccc2o1	–	–	–	–
CCOC(=O)c1c(C)oc2c1c(CN1CCN(C(=O)OCC)CC1)c(O)c1ccccc12	71	–	104	0.56µM
COc1ccc(C)cc1NS(=O)(=O)c1ccc2c(c1)[C@H]1C=CC[C@H]1[C@@H](c1cccc(Cl)c1)N2	·	–	·	?
O/N=C/c1cn(-c2ccccc2)nc1-c1ccc2c(c1)OCCO2	–	–	–	–
Cc1cc(OCCn2cc(C(=O)c3cccs3)c3ccccc32)ccc1Cl	·	–	·	–
CCOC(=O)c1[nH]c2ccccc2c1CCCN1C(=O)c2ccccc2C1=O	–	?	–	–
CCOc1ccc(C2C(C(=O)Nc3ccccc3C)=C(C)Nc3nnnn32)cc1 (centres undefined)	·	–	·	–
Cc1ccc2cc(/C=C/C(=O)c3ccco3)c(Cl)nc2c1	83.3	–	116.7	8.91µM
CCCCCCCCCCCCCC/C(C(=O)O)=C(\C)C(=O)O	–	·	–	·
NNC(=O)CNC(c1ccccc1)c1cc(Br)ccc1NC(=O)c1ccc(Br)cc1 (centres undefined)	–	–	–	–
CCOC(=O)c1c(S(=O)(=O)N2CCCC(C(=O)N3CCN(c4cccc(C)c4C)CC3)C2)c(C)n(C)c1C (centres undefined)	·	–	·	–
CCc1ccc(NC(=O)CC2C(=O)N(c3ccc(OC)cc3)C(=O)N2Cc2cccs2)cc1 (centres undefined)	·	–	·	–
CCC1CCCCN1C(=O)Cn1c(=O)cc(C(F)(F)F)c2c(C)nn(C)c21 (centres undefined)	·	?	·	–
Fc1ccc(CSc2ncnc3nc[nH]c23)cc1	–	–	–	–
C=CCN1CCN(C(=O)c2cc3c(s2)CCCC3)CC1	15	–	–	–
COc1nccnc1NS(=O)(=O)c1ccc(NC(=S)NC(=O)c2cccc(F)c2)cc1	–	–	–	45µM
SMILES	CHX counter	FMDV antiviral	Shiga inhibitor	Sm TGR block
Cc1ccc(SCc2nc(-c3ccc(C(=O)Nc4cc(C)ccc4C)cc3)oc2C)cc1	·	–	·	–
CCCN(Cc1cccs1)C(=O)Nc1cc(Cl)c(OC)cc1OC	·	–	·	–
OCCCc1nc2n(n1)C(c1cccs1)C=C(c1ccc(Br)cc1)N2 (centres undefined)	–	·	–	25.1µM
Cn1c(C(=O)Nc2ccccc2)cc2sccc21	26	–	–	–
CCCCc1c(-c2ccc(OC)cc2)ncn1CCc1ccccc1OC	·	22µM	·	·
O=C(CN(CCc1ccccc1)C(=O)Cn1nnc(-c2cccs2)n1)NCc1ccco1	–	·	–	50.1µM
Cc1ccc(S(=O)(=O)c2ncccc2N)cc1	–	–	–	–
CN(C)c1ccc(/C=N/NC(=O)c2cccc(C(=O)N/N=C/c3ccc(N(C)C)cc3)n2)cc1	–	–	–	–
CCOC(=O)C(=O)Nc1cc(C)on1	72	–	80	–
O=C(NC1CCCCC1)c1cc(-c2ccc(O)cc2)on1	33	–	71	–
COc1cc(-c2nc(Cn3nnc(C(=O)Nc4cc(C)cc(C)c4)c3C)c(C)o2)cc(OC)c1OC	·	–	·	–
Cc1ccc(-n2c(Cc3cccn3C)nnc2SCC(=O)N2CCN(c3ccccc3)CC2)cc1	–	–	–	40µM
CCC1CCCCN1CCCNC(=O)c1ccc2c(c1)sc1nc(-c3ccc(F)cc3)cn12 (centres undefined)	·	–	·	–
COc1c(C)cccc1C(=O)Nc1ccc(N2CCOCC2)c(Cl)c1	89.1	–	121.3	–
O=C(Cc1cccs1)Nc1ccccc1C(=O)O	21	–	–	–
CCOC(=O)N1CCN(Cc2cc(=O)oc3ccc4ccccc4c23)CC1	–	20µM	–	–
COc1ccc(OC)c2c(N3CC(C)OC(C)C3)cc(C(F)(F)F)nc12 (centres undefined)	21	–	78	–
